Screening results: PubChem, National Center for Advancing Translational Sciences (NCATS)
The list is not random: actives were taken first. Their share in the collection is about 2.6%.
BRCA1 expr act: BRCA1 expression activation | MCF7-BRCA1-FFLuc reporter, luminescence, 48 h; response scale: scaled: vehicle 0%, 10 µM genistein 100% | Potency, µM (series often up to 46.1 µM), without a hit: at the top dose activation, hits mostly activators | 380,000 tested, 1.1% active | AID 624202; note: nearly all actives have a fitted effect of over 80% in size
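Luminescence from a BRCA1-driven firefly luciferase in MCF7 cells was read after 48 h compound exposure at 37 C. Data normalized against DMSO and a 10microM genistein activation control, then curve-fitted across the titration.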
GLP1R inv ag: GLP-1 receptor (human) inverse agonism. Potency, µM (titrated, usually from 38.3 µM), without a hit: at the top dose activity change, negative = inhibition, hits mostly inhibitors. 410,000 tested, 1.6% active. P43220. AID 624417. HEK293 GLP-1R CRE-luciferase, luminescence, 24 h; GLP-1R form is constitutively active; note: % is set by controls: 0 for no effect and ±100 for the full control effect; nearly all actives have a fitted effect of over 55% in size
Target sequence (P43220 whole entry, looked up): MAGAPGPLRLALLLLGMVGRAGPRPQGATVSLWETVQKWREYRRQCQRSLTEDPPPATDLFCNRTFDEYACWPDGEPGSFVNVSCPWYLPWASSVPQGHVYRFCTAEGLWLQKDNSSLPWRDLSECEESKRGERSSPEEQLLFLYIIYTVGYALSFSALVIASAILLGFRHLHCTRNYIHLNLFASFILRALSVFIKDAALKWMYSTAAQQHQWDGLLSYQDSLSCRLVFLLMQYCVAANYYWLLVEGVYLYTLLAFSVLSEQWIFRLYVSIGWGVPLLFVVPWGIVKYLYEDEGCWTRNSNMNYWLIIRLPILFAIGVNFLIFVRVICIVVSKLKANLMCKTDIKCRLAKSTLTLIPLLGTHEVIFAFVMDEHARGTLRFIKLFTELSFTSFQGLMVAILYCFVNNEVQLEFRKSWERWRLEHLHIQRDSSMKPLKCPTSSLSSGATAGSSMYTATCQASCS
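qHTS in 1536-well format: reporter HEK293 cells expressing constitutive GLP-1R activity in DMEM + 10% Nu serum, 24 hr with compounds at 37 deg C, luminescence read after 12 min with detection reagent.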
GLP1R ag: agonists of human GLP-1 receptor; AID 624172; P43220; 380,000 tested, 0.007% active; HEK293 GLP-1R CRE-luciferase, luminescence, 4-6 h; cells express a hypersensitive GLP-1R form; Potency, µM (series often up to 45.6 µM), for inactives: top-dose activation, most hits filed as activators; note: % of control where 0% means no effect
GLP1R cytotox: cytotoxicity in counter-screen for GLP-1R inverse agonists; HEK293 cAMP-luciferase reporter cells, luminescence, 24 h; Potency, µM (highest dose often 38.3 µM), for inactives: at the highest dose activity change, negative = inhibition, most hits filed as inhibitors; 410,000 tested, 0.13% active; AID 624418;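 note: loss of luciferase light is scored as toxicity; % is set by controls: 0 for no effect and ±100 for the full control effect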
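Compound-treated cells are incubated 24 hr at 37 deg C under 5% CO2 after a 12 hour attachment period, then luciferase detection reagent is added and luminescence is measured following 12 min at room temperature; lowered signal indicates toxicity.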
Numbers without * were called inactive; ? = inconclusive; / = no result shown; [ ] = dose if it differs, or a comment. Calls come from the whole dose curve; as a rule, active = well fitted curve in the direction sought with a large enough effect; inconclusive = small, poorly fitted or top-dose-only effect, or another doubt; inactive = no such curve, though single readings can be large; an effect the other way counts as inactive or inconclusive. Potency is the fitted concentration of half-maximal effect.

SMILES	BRCA1 expr act	GLP1R inv ag	GLP1R ag	GLP1R cytotox
O=C1NCCN/C1=C\C(=O)c1cccc(Br)c1	11.2µM*	6.9%	11.5%	-9.1%
C/C(=N\NC(=O)c1ccn(C)n1)c1cccc(NC(=O)c2ccc(C)s2)c1	11.2µM*	4.3%	3.4%	0.5%[1.53 µM]
CN(C)c1ccc(C#Cc2ccc3cc(CCO)oc(=O)c3c2)cc1	?	27.4%	4.4%	-7.1%
CCOC(=O)c1sc2nc(CC(=O)OC)nc(N3CCN(c4ccc(OC)cc4)CC3)c2c1C	-33.7%	3.98µM*	19.5%	-7.2%
COc1ccccc1N1CCN(CC(=O)Nc2ccc(CN3CCCCC3)cc2)CC1	-0.6%	?	-2.0%	?
CCCC(c1nnnn1Cc1ccccc1)N1CCN(c2ccccc2OC)CC1 (centres undefined)	-23.2%	?	4.7%	-18.8%
CCCNC(=O)C1(C)CCCN(Cc2cccs2)C1 (centres undefined)	0.0%	-28.0%	5.8%	-8.3%
CCOC(=O)c1c(-c2ccccc2)csc1NC(=O)CCN1C(=O)c2ccccc2C1=O	12.0%	4.5%	7.1%	-4.4%
CC(=O)ON(C(C)=O)c1ccc(/C=C2\C=Cc3ccccc32)cc1	71.0%	/	/	/
[O-][n+]1cccc(CO)c1	/	/	-7.0%	/
CC(=O)Nc1cccc(NS(=O)(=O)c2ccc3c(c2)CCC(=O)N3)c1	-14.6%	27.5%	1.0%	-1.1%
COc1cc(NC(=O)CCNS(=O)(=O)c2ccc3c(c2)CCN3C(=O)C2CC2)cc(OC)c1	-5.3%	14.5%	-1.9%	0.3%
CCCCc1nn2c(C)c(-c3ccc(OCC)cc3)nc2s1	68.7%	10µM*	/	-11.8%
CCOC(=O)c1ccc(OCCN2C[C@H](O)[C@@H](O)[C@H](O)[C@H]2CO)cc1	/	/	-3.6%	/
CCn1c(C(=O)NC2CCC(C)CC2)cc2sccc21 (centres undefined)	?	?	-2.2%	-10.8%
CCCC(=O)NC(c1ccc2c(c1)OCO2)c1cc(Cl)c2cccnc2c1O (centres undefined)	-89.1%	3.98µM*	-18.2%	-30.8%
CCOC(=O)c1c(Nc2cc(C)cc(C)c2)nnc(-c2ccccc2)c1-c1ccccc1	-37.1%	7.94µM*	12.0%	-4.7%
COc1ccc(CCNC[C@H](O)COc2cccc(C)c2)cc1OC	/	/	3.0%	/
O=C(CN1CCN(c2ccc(Cl)cc2)CC1)Nc1ccc(F)c(F)c1	-4.8%	2.82µM*	-11.5%	5.5%
CCOc1cc(-c2nc3c(c(CC)nn3-c3ccccc3)c3cc(OC)c(OC)cc23)ccc1O	/	0.6%	/	-0.5%
O=C(NCCC1=CCCCC1)c1ccc(Cl)c(S(=O)(=O)N2CCOCC2)c1	-32.7%	-1.2%	14.5%	6.3%
C/C(=N\NC(=S)Nc1c(C)cccc1C)c1ccc(O)cc1	-22.9%	10µM*	15.7%	?
Cc1ccc(-c2cc(N)n3nc(-c4ccc(C)cc4)cc3n2)cc1	-24.2%	-0.2%	-12.5%	?
Cc1nc2ccccc2n1Cc1ccccc1	2.3%	-2.7%	5.8%	-3.7%
O=C(N/N=C/c1ccc(O)cc1)c1cc(C23CC4CC(CC(C4)C2)C3)[nH]n1	-3.1%	1.41µM*	15.0%	-31.7%
SMILES	BRCA1 expr act	GLP1R inv ag	GLP1R ag	GLP1R cytotox
CCCC[C@@H]1CCCO[C@@](C(=O)NCc2ccccn2)(C(F)(F)F)C1	-1.3%	5.01µM*	-4.4%	19.0%
Cc1ccc(NC(=O)Cn2cnc3sc(C)c(S(=O)(=O)N4CCN(c5ncccn5)CC4)c3c2=O)cc1F	1.2%	14.6%	0.1%	2.7%
Cc1cc(NC(=O)C2CCCN(S(=O)(=O)c3cccc4nonc34)C2)ccc1Br (centres undefined)	13.2%	15.6%	/	1.2%
COc1cccc2cc(-c3ccccc3)c(=O)oc12	2.51µM*	3.0%	12.9%	-6.9%
COc1cc(NC(=O)Cn2c(=O)n(Cc3ccccc3Cl)c(=O)c3cc(OC)c(OC)cc32)cc(OC)c1	1.6%	-7.7%	-4.1%	-2.1%
Cc1ccc2[nH]c(=O)c(CN(CCCO)Cc3nnnn3Cc3ccco3)cc2c1	13.8%	/	/	/
CCCc1nc2ccccc2c(=O)n1/N=C/c1c(C)[nH]n(-c2ccc(C)cc2)c1=O	-73.1%	-16.6%	9.3%	-9.4%
CCN(CC)CCCNC(=O)c1cc(Cl)c(NC(=O)C2=C(C)OCCS2)cc1OC	-23.2%	?	17.2%	-4.8%
O=C(NCCC1=CCCCC1)c1ccc(Cl)c(S(=O)(=O)N2CCCCC2)c1	1.0%	3.55µM*	7.9%	1.8%
COc1ccc(CCNC(=O)c2cc(S(=O)(=O)N3CCCCCC3)ccc2OC)cc1OC	0.1%	-25.3%	28.5%	-5.6%
Fc1ccccc1/C=N/Nc1ncnc2ccccc12	0.0%	?	5.6%	?
C[C@@H]1CC=C[C@H]2[C@H]1C(=O)N(Cc1ccccc1)[C@H]2c1cccc([N+](=O)[O-])c1	0.0%	7.08µM*	1.5%	1.9%
CCCCn1c2ccccc2c2nnc(SCC(=O)Nc3ccc(NC(C)=O)cc3)nc21	/	3.9%	/	-0.4%
COc1cc(NC(=S)N2CCC(C(O)(c3ccccc3)c3ccccc3)CC2)cc(OC)c1	-36.9%	10µM*	-4.9%	3.9%
N#Cc1ccc(CSc2nnc(NC(=O)CCc3nc4ccccc4c(=O)[nH]3)s2)cc1	-1.1%	-1.1%	-9.9%	8.7%
COc1ccc(Nc2cc(C(=O)NCCCN3CCN(c4ccc(OC)cc4)CC3)c3ccccc3n2)cc1	/	?	/	-20.2%
CCc1ccc(C(=O)NC2CCCCC2)s1	3.55µM*	-8.8%	5.1%	7.0%
Cc1ccc(-c2nnc(-c3ccc4ccccc4c3)o2)cc1	4.47µM*	50.2%	4.3%	-3.1%
Cc1ccc(/C=C2\CCC(C3CCCC3)C2=O)cc1 (centres undefined)	12.6µM*	10.7%	-14.9%	-1.0%
C=CCSSSCC=C	/	/	-1.8%	/
CCC(=O)N(CCC(c1ccccc1)c1ccc2c(c1)OCO2)Cc1ccc(OC(C)C)cc1 (centres undefined)	-55.9%	12.6µM*	-3.6%	-12.2%
O=C1c2cccc3cc([N+](=O)[O-])cc(c23)C(=O)N1CCN1CCCC1	-83.6%	4.47µM*	-13.3%	34.2%
Cc1ccc(C)c(NC(=O)C2(C)CC3c4ccccc4C2c2ccccc23)c1 (centres undefined)	-6.4%	-10.8%	4.3%	16.3%
CCN(CC)CCNC1=NCCn2c1cc1cc(OC)ccc12	36.9%	2.82µM*	-1.8%	12.9%
CCN(C(=O)c1cc2c(s1)-c1c(C)cccc1OC2)c1cc(C)ccc1C	/	11.2µM*	/	31.7%
COC(=O)c1cc(NC(=O)c2cc(C(C)(C)C)nn2Cc2ccc(F)cc2)ccc1N1CCOCC1	-82.4%	3.55µM*	-1.5%	-26.6%
N#C/C(C(=O)c1ccccc1)=C1/CCCCCN1	3.98µM*	37.3%	10.3%	22.1%
CC(C)(Oc1ccc(Cl)cc1)C(=O)NCC(c1ccco1)N1CCCCC1 (centres undefined)	-15.6%	8.91µM*	-1.8%	6.1%
CC1CCN(Cc2c(C(=O)N/N=C/c3cc(Br)ccc3O)nnn2-c2nonc2N)CC1	-43.7%	3.98µM*	-1.4%	123.9%
